Test results published in PubChem BioAssay (Tox21).
Results filed as inconclusive are left out. Activity calls are given as the source filed them. Unless noted, calls follow the shape of the dose curve; as a rule, active = well fitted curve in the direction sought with a large enough effect in the repeat runs; inconclusive = weak or mixed curves; inactive = no such curve, though single readings can be large; an effect the other way counts as inactive or inconclusive.

Columns and labels:
[1] = qHTS assay to identify small molecule antagonists of the estrogen related receptor (ERR) signaling pathway from Tox21 library - cell viability counter screen (AID 1224834); also: nearly all actives have a fitted effect of over 30% in size
Outline: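 Cytotoxicity of test substances is gauged in the same ERR cells used for the antagonist screen, after 17.5 h of compound treatment at 37 C, by CellTiter-Fluor fluorescence measured after 30 min.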

[2] = qHTS assay to identify small molecule agonists of the constitutive androstane receptor (CAR) signaling pathway - cell viability counter screen (AID 1224836); also: nearly all actives have a fitted effect of over 45% in size
Outline: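 Fluorescence from CellTiter-Fluor indicates live cells after 23 h exposure. The human hepatoma line expresses hCAR and a CYP2B6-2.2kb reporter. Incubation medium contains 0.75 uM PK11195 (final).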

[3] = qHTS assay to identify small molecule antagonists of the constitutive androstane receptor (CAR) signaling pathway - cell viability counter screen (AID 1224837); also: nearly all actives have a fitted effect of over 45% in size
Outline: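 Multiplexed cytotoxicity read-out for the CAR antagonist screen: double-stable HepG2-CYP2B6-hCAR cells co-treated with 50 nM CITCO (final) and compound over 15 concentrations, incubated 23 hr, then assessed by CellTiter-Fluor fluorescence.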

[4] = qHTS assay to identify small molecule antagonists of the estrogen related receptor signaling pathway with the pleiotropic PPARgamma coactivator (PGC) from Tox21 10K library - cell viability counter screen (AID 1224840; active = well fitted cell-killing curve with a large enough effect in the repeat runs, not every such curve was filed as active; also: nearly all actives have a fitted effect of over 40% in size)
Outline: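 Step one, plate 2,000 PGC/ERR cells per well; step two, incubate 6 h at 37 C/5% CO2; step three, pin-transfer compounds; step four, incubate 17.5 h; step five, add CellTiter-Fluor and read fluorescence after 30 min.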

[5] = qHTS assay to identify small molecule antagonists of the estrogen related receptor signaling pathway with the pleiotropic PPARgamma coactivator (PGC) from Tox21 10K library (AID 1224841; call rule not given here; also: actives are mostly falling curves and most rising ones were filed inactive; nearly all actives have a fitted effect of over 50% in size)
Outline: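 Antagonism in this quantitative HTS is taken from loss of luciferase signal in PGC/ERR cells. Cells (2,000/well) are treated with compounds in DMSO after a 6 h settling period and read by One-Glo luminescence after 18 h.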

[6] = qHTS assay to identify small molecule agonists of the estrogen related receptor signaling pathway with the pleiotropic PPARgamma coactivator (PGC) from Tox21 10K library (AID 1224842); also: nearly all actives have a fitted effect of over 15% in size
Outline: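 PGC/ERR reporter cell line, 2,000 cells per well, incubated 6 h at 37 C before 23 nL compound in DMSO was added. After 18 h at 37 C, One-Glo luminescence read following 30 min at room temperature.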

[7] = target: Thyrotropin receptor (Homo sapiens) (UniProt P16473); experiment: qHTS assay to identify small molecule agonists of the thyroid stimulating hormone receptor (TSHR) signaling pathway (AID 1224843; calls by dose curve; also: nearly all actives have a fitted effect of over 45% in size)
Chain of Thyrotropin receptor (Homo sapiens) (P16473 whole entry, looked up): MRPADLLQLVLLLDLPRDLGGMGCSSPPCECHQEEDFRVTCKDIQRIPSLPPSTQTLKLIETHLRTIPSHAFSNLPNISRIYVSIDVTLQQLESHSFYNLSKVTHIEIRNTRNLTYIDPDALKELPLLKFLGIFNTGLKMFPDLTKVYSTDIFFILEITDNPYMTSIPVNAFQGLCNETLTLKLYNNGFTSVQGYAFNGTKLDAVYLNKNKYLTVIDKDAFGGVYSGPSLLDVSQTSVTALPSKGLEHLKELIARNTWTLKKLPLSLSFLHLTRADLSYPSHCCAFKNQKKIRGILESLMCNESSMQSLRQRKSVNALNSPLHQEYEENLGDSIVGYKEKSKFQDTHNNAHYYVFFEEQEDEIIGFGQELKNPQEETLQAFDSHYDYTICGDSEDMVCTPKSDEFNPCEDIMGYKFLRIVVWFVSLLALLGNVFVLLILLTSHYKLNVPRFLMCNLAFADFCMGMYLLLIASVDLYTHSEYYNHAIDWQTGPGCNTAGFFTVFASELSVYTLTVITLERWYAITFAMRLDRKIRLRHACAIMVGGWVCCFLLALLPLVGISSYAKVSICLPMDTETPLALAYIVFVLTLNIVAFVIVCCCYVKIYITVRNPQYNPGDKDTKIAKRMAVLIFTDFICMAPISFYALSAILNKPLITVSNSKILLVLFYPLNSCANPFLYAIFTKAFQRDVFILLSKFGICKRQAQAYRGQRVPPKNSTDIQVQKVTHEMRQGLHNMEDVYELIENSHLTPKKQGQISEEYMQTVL
Outline: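 Steps: seed 800 TSHR-HEK293 cells per well; add test compound and hold 30 min at ambient temperature; dispense cAMP-d2 then anti-cAMP cryptate; incubate 1 h at ambient; measure fluorescence intensity.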

[8] = qHTS assay to identify small molecule agonists of the hypoxia (HIF-1) signaling pathway - cell viability counter screen (AID 1224844; calls by dose curve; also: nearly all actives have a fitted effect of over 50% in size)
Outline: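 Tox21 10K compounds were added to HRE-bla ME-180 cells (0.5% dialyzed FBS) and incubated 17 hrs at 37C; ATP-based CellTiter-Glo luminescence then reported cell viability in the same wells.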

[9] = qHTS assay to identify small molecule agonists of H2AX (AID 1224845; active = well fitted activation curve with a large enough effect in the signal ratio in the repeat runs, not every such curve was filed as active; the % refers to the signal ratio)
Outline: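 Wild-type CHO-K1 cells, plated overnight, exposed 3hr at 37C to 15 concentrations (0.76% DMSO final). Lysed, then HTRF anti-pH2AX (S139) cryptate and anti-H2AX-d2 antibodies, 24 hr room temperature; 665/620 nm emission read.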

[10] = qHTS assay to identify small molecule agonists of the hypoxia (HIF-1) signaling pathway (AID 1224846; active = well fitted activation curve with a large enough effect in the signal ratio in the repeat runs, not every such curve was filed as active; the % refers to the signal ratio)
Outline: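 Steps: seed ME-180 HRE-bla cells (2,000/well, 0.5% dialyzed FBS); incubate 5 hrs at 37C; pin-transfer compounds or DMSO; incubate 17 hrs; add LiveBLAzer B/G substrate CCF4-AM; measure reporter activation by FRET.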

[11] = qHTS assay to identify small molecule antagonists of the estrogen related receptor (ERR) signaling pathway from Tox21 library (AID 1224848); also: nearly all actives have a fitted effect of over 50% in size
Outline: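 Luminescent reporter read-out (ONE-Glo) from NTP's ERR cell line after 18 h treatment at 37 C with DMSO-dissolved Tox21 compounds; cells pre-plated 6 h beforehand at 2,000 per well.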

[12] = qHTS assay to identify small molecule agonists of the estrogen related receptor (ERR) signaling pathway from Tox21 library (AID 1224849; calls by dose curve; also: nearly all actives have a fitted effect of over 15% in size); settings: ERR reporter cell line, ONE-Glo luciferase, 18 h; at 92.4 µM (top of the series) unless noted
Outline: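 Agonist signal is luciferase luminescence from an ERR reporter cell line treated 18 h at 37 C with DMSO-dissolved compounds, read 30 min after ONE-Glo addition at room temperature.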

[13] = qHTS RealTime-Glo MT Cell Viability Assay in HepG2 cells - 24 hour (AID 1224867); also: nearly all actives have a fitted effect of over 50% in size
Outline: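 Luminescence read-out: viable HepG2 cells reduce a prosubstrate to a NanoLuc substrate, giving a signal proportional to live cell number. Reads taken at 0, 8, 16, 24, 32 and 40 h of compound exposure at 37 C.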

[14] = qHTS RealTime-Glo MT Cell Viability Assay in HEK293 cells - 32 hour (AID 1224868)
Outline: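 Nonlytic real-time viability readout: viable cells convert prosubstrate to NanoLuc substrate, giving luminescence proportional to live cell number. HEK293, 600 cells/well, compound added after 5 h, continuous culture at 37 C.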

[15] = A CellTox Green Cytotoxicity Assay to monitor cytotoxicity in HEK293 cells - 0 hour (AID 1224869); also: nearly all actives have a fitted effect of over 50% in size
Outline: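 Cytotoxicity was tracked continuously in HEK293 cells by a DNA-binding dye excluded from viable cells. Compounds were transferred in DMSO 5 h after seeding; fluorescence was recorded at intervals up to 40 h.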

[16] = qHTS RealTime-Glo MT Cell Viability Assay in HepG2 cells - 40 hour (AID 1224870); also: nearly all actives have a fitted effect of over 50% in size
Outline: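 HepG2 cells (600/well) mixed with RealTime-Glo MT reagent, settled 5 h at 37 C/5% CO2 before compound addition. Nonlytic NanoLuc luminescence from viable-cell prosubstrate reduction read repeatedly during 40 h treatment at 37 C.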

[17] = target: Nuclear receptor subfamily 1 group I member 3 (Homo sapiens) (UniProt Q14994); experiment: qHTS assay to identify small molecule agonists of the constitutive androstane receptor (CAR) signaling pathway (AID 1224839);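 also: HepG2 cells stably carrying human CAR and a CYP2B6 luciferase reporter; nearly all actives have a fitted effect of over 15% in size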
Chain of Nuclear receptor subfamily 1 group I member 3 (Homo sapiens) (Q14994 whole entry, looked up): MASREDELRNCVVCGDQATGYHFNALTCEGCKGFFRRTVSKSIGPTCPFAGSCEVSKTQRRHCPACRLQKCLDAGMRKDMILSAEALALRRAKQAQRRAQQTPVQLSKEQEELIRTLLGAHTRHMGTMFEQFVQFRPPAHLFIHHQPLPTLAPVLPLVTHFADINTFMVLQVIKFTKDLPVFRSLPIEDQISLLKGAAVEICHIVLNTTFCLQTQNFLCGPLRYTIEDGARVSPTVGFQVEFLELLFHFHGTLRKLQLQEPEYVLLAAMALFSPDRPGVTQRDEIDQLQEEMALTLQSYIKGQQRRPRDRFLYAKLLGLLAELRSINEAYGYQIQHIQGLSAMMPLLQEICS
Outline: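 Stable hCAR/CYP2B6-2.2kb HepG2 line in DMEM with 10% FBS; compounds (15 concentrations) and 0.75 uM PK11195 final, 24 h at 37 C/5% CO2, then ONE-Glo luminescence after 30 min.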

[18] = qHTS assay to identify small molecule agonists of H2AX - cell viability counter screen (AID 1224847; calls by dose curve; also: top concentration of the series differs between compounds; nearly all actives have a fitted effect of over 30% in size)
Outline: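 Viability of CHO-K1 (wild type) cells after 3 hr compound exposure was measured by CellTiter-Glo luminescence.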

[19] = target: Nuclear receptor subfamily 1 group I member 3 (Homo sapiens) (UniProt Q14994); experiment: qHTS assay to identify small molecule antagonists of the constitutive androstane receptor (CAR) signaling pathway (AID 1224838); also: nearly all actives have a fitted effect of over 40% in size
Outline: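 Compounds were titrated across 15 concentrations onto HepG2 cells double-stably expressing hCAR and a CYP2B6-2.2kb reporter, together with 50 nM CITCO (final). After 24 h at 37 C, luciferase activity was measured by luminescence.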
% is scaled to controls: 0 for no effect and ±100 for the full control effect.

CNc1ncnc2nc[nH]c12
inactive: Potency [1] | outcome [2] | outcome [3] | outcome [4] | Potency [5] | Potency [6] | outcome [7] | Potency [8] | outcome [9] | outcome [10] | Potency [11] | activity change, positive = activation [12] 1.91% | outcome [13] | Potency [14] | Potency [15] | Potency [16]

CC(C)c1cccc(C(C)C)c1N
inactive: Potency [1] | outcome [2] | outcome [3] | Potency [17] | outcome [4] | Potency [5] | Potency [6] | Potency [8] | outcome [9] | outcome [10] | Potency [11] | activity change, positive = activation [12] 0.341% | Potency [14] | Potency [15]

CC(C)(O)C(=O)c1ccc(OCCO)cc1
inactive: Potency [1] | outcome [2] | outcome [4] | Potency [8] | outcome [10] | Potency [18] | outcome [13] | Potency [14] | Potency [15] | Potency [16]

O=C1C(CCS(=O)c2ccccc2)C(=O)N(c2ccccc2)N1c1ccccc1 (stereo unspecified)
inactive: Potency [1] | outcome [2] | Potency [19] | Potency [17] | Potency [8] | outcome [9] | Potency [18] | outcome [13] | Potency [14] | Potency [15] | Potency [16]

CC1CCN(CCCC(=O)c2ccc(F)cc2)CC1
inactive: Potency [1] | outcome [2] | Potency [19] | Potency [17] | outcome [4] | Potency [5] | Potency [6] | outcome [7] | Potency [8] | outcome [9] | outcome [10] | Potency [18] | Potency [11] | activity change, positive = activation [12] 6.1% [at 42.5 µM] | outcome [13] | Potency [14] | Potency [15] | Potency [16]

COc1cc(C)cc(O)c1
inactive: Potency [1] | outcome [2] | outcome [3] | Potency [17] | outcome [4] | Potency [8] | outcome [9] | Potency [18] | outcome [13] | Potency [14] | Potency [15] | Potency [16]

O=C1OC(=O)c2cc([N+](=O)[O-])ccc21
inactive: Potency [1] | outcome [2] | outcome [3] | outcome [4] | outcome [7] | Potency [8] | outcome [9] | Potency [18] | outcome [13] | Potency [14] | Potency [15] | Potency [16]

CC(C)CCCC(C)NCCC(C)C (stereo unspecified)
inactive: Potency [1] | outcome [2] | outcome [3] | Potency [5] | Potency [6] | outcome [7] | Potency [8] | outcome [9] | outcome [10] | Potency [18] | Potency [11] | activity change, positive = activation [12] 1.21% [at 42.5 µM] | outcome [13] | Potency [14] | Potency [15] | Potency [16]

NC(=O)c1ncn([C@@H]2O[C@H](CO)[C@@H](O)[C@H]2O)c1O
inactive: Potency [1] | outcome [2] | Potency [19] | Potency [17] | outcome [7] | Potency [8] | outcome [9] | Potency [18] | outcome [13] | Potency [14] | Potency [15] | Potency [16]
